Assay results: article PMC5540273 (PLoS ONE, 2017)
Where “and” joins values, the source holds several entries; their conditions need not be identical. Equal entries are not always repeated.

System: T1, ERK8
T1 construct: gene MAPK15
Settings: concentration: 1 μM, replicates: in singlicate; n = 1
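Further: KINOMEscan kinase panel screen.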

Structure (SMILES) | %Inh [%]
N#Cc1c(N2CCOCC2)sc(-c2ccn[nH]2)c1-c1ccc(Cl)cc1 | 5
c1ccc(-c2cc(-c3c[nH]nc3-c3ccccn3)ccn2)cc1 [GW576604] | 0
O=C(NCCCN1CCOCC1)c1cccc(Nc2nccc(Nc3ccc(Oc4ccccc4)cc3)n2)c1 [GW663929] | 0
CCCCCc1nc2c(N)ncnc2n1CCCCC [SKF-97255] | 29
Cc1c(Cn2c(C)nn3c(=O)cc(N4CCOC(C)C4)nc23)cccc1C(F)(F)F (centres unmarked) [GSK2344444] | 26
O=C(NCCNc1ccnc(Nc2ccc(F)cc2)n1)c1cc2ccccc2s1 [GSK1379874] | 0
CC(C)Oc1ccc2c(-c3ccnc(Nc4ccc(N5CCN(C)CC5)cc4)n3)cnn2n1 [GW696155] | 98
COc1cc2c(cc1OCCN1CCN(C)CC1)ncc1c3ccc(C#N)cc3[nH]c21 | 0
CC(=O)Nc1ccc(COc2ccc(Nc3ccnc4cc(-c5ccccn5)ccc34)cc2)cc1.Cl [GW440148] | 0
CC(C)(C)n1cnc2c(N)ncnc21 [SKF-97359] | 8
CC(C)(CN)c1nc(-c2ccc(Cl)c(O)c2)c(-c2ccncc2)[nH]1.O=C(O)C(F)(F)F [SB-477794] | 0
CN(C1=C(c2ccccc2)C(=O)NC1=O)c1ccccc1 [SB-334860] | 0
Cl.Nc1ncnc2occ(-c3ccc(NC(=O)Nc4cc(C(F)(F)F)ccc4F)cc3)c12 [SB-707548] | 99.2
NS(=O)(=O)c1cccc(-c2ccc3nccc(-c4cccc(S(N)(=O)=O)c4)c3c2)c1 [GW867253] | 1
NS(=O)(=O)c1cccc(-c2ccc3ncc(N4CCOCC4)nc3c2)c1 [GSK1535721] | 0
COc1ccc(CNC(=O)NC2CCN(c3ccnc(Nc4ccc(OC)cc4)n3)C2)cc1 (centres unmarked) [GSK1379727] | 0
Cc1nnc(-c2ccc(C)c(-c3ccc(C(=O)Nc4ccc(NS(C)(=O)=O)cc4)cc3)c2)o1 [GW702865] | 0

Structure (SMILES) | %Inh [%]
Cc1nnc(-c2ccc3occ(-c4ccc(C(C)O)cc4)c3c2)o1 (centres unmarked) | 31
[2H]C([2H])(c1cccc(C(F)(F)F)c1C)n1ccn2c(=O)nc(N3CCOCC3)cc12 [GSK2336394] | 0
NCC(NC(=O)c1cc(-c2cn[nH]c2)c(-c2ccnc3[nH]ccc23)s1)c1ccccc1.O=C(O)C(F)(F)F.O=C(O)C(F)(F)F (centres unmarked) [GSK1325775] | 51
O=C(NCCNc1ccnc(Nc2ccc(F)cc2)n1)Nc1ccccc1F [GSK1379880] | 0
COc1ccc(S(=O)(=O)NC2CCN(c3cc(C)nc(Nc4cccc(C#N)c4)n3)CC2)cc1.O=C(O)C(F)(F)F [GSK1653539] | 0
O=C1NC(=O)C(N2CCc3ccccc32)=C1c1cccc(Cl)c1 [SB-408010] | 9
O=c1cc(N2CCOCC2)nc2n(Cc3cccc(Cl)c3Cl)c(C3CC3)nn12 [GSK2358994] | 13
O=c1cc(N2CCOCC2)nc2n(Cc3cccc(F)c3)ccn12 [GSK2297430] | 6
CSc1ccc(-c2cc3ncnc(SCC(=O)O)c3s2)cc1 | 18
O=C(c1ccc(-c2cc(-c3c[nH]nc3-c3ccccn3)ccn2)cc1)N1CCOCC1 [GW812171] | 5
COc1ccc(Nc2nccc(N3CCC(NC(=O)Nc4cc(C)ccc4C)C3)n2)cc1 (centres unmarked) [GSK1379741] | 0
Fc1ccc(-c2nn3c(OCC(F)(F)F)cccc3c2-c2ccncc2)cc1 [GW514784] | 0
N#Cc1ccc(-c2cc(-c3c[nH]nc3-c3ccccn3)ccn2)cc1 [GW693028] | 10
COc1cc2ncn(-c3cc(OCc4sccc4Cl)c(C(N)=O)s3)c2cc1OC [GSK448459] | 20
NS(=O)(=O)CCc1cccc(Nc2nccc(-c3c(-c4cccc(NC(=O)c5c(F)cccc5F)c4)nn4ccccc34)n2)c1 [GSK336735] | 0
O=C(Nc1n[nH]c2cc(-c3cccc(F)c3)ccc12)C1CC1 [SB-735464] | 32

System: ERN1
Settings: concentration: 1 μM, replicates: in singlicate; 1 µM; n = 1

Structure (SMILES) | %Inh
NCCNS(=O)(=O)c1ccc(-c2ccnc3[nH]ccc23)cc1 [GSK977617] | 31% and 6%
CC(C)(CN)c1nc(-c2ccc(Cl)c(O)c2)c(-c2ccncc2)[nH]1.O=C(O)C(F)(F)F [SB-477794] | 1% and 22%
Cl.Cl.Cl.Fc1ccc(-c2ncn(C3CCNCC3)c2-c2ccnc(Nc3ccccc3)n2)cc1 [SB-238039] | 19% and 6%

Same assay, conditions: concentration: 1 μM, replicates: in singlicate; n = 1

Structure (SMILES) | %Inh [%]
N#Cc1c(N2CCOCC2)sc(-c2ccn[nH]2)c1-c1ccc(Cl)cc1 | 4
c1ccc(-c2cc(-c3c[nH]nc3-c3ccccn3)ccn2)cc1 [GW576604] | 0
O=C(NCCCN1CCOCC1)c1cccc(Nc2nccc(Nc3ccc(Oc4ccccc4)cc3)n2)c1 [GW663929] | 21
CCCCCc1nc2c(N)ncnc2n1CCCCC [SKF-97255] | 13
Cc1c(Cn2c(C)nn3c(=O)cc(N4CCOC(C)C4)nc23)cccc1C(F)(F)F (centres unmarked) [GSK2344444] | 24
O=C(NCCNc1ccnc(Nc2ccc(F)cc2)n1)c1cc2ccccc2s1 [GSK1379874] | 54
CC(C)Oc1ccc2c(-c3ccnc(Nc4ccc(N5CCN(C)CC5)cc4)n3)cnn2n1 [GW696155] | 62
COc1cc2c(cc1OCCN1CCN(C)CC1)ncc1c3ccc(C#N)cc3[nH]c21 | 0
CC(=O)Nc1ccc(COc2ccc(Nc3ccnc4cc(-c5ccccn5)ccc34)cc2)cc1.Cl [GW440148] | 17
CC(C)(C)n1cnc2c(N)ncnc21 [SKF-97359] | 0
CN(C1=C(c2ccccc2)C(=O)NC1=O)c1ccccc1 [SB-334860] | 20
Cl.Nc1ncnc2occ(-c3ccc(NC(=O)Nc4cc(C(F)(F)F)ccc4F)cc3)c12 [SB-707548] | 25
NS(=O)(=O)c1cccc(-c2ccc3nccc(-c4cccc(S(N)(=O)=O)c4)c3c2)c1 [GW867253] | 39
NS(=O)(=O)c1cccc(-c2ccc3ncc(N4CCOCC4)nc3c2)c1 [GSK1535721] | 2
COc1ccc(CNC(=O)NC2CCN(c3ccnc(Nc4ccc(OC)cc4)n3)C2)cc1 (centres unmarked) [GSK1379727] | 0
Cc1nnc(-c2ccc(C)c(-c3ccc(C(=O)Nc4ccc(NS(C)(=O)=O)cc4)cc3)c2)o1 [GW702865] | 0

Structure (SMILES) | %Inh [%]
Cc1nnc(-c2ccc3occ(-c4ccc(C(C)O)cc4)c3c2)o1 (centres unmarked) | 0
[2H]C([2H])(c1cccc(C(F)(F)F)c1C)n1ccn2c(=O)nc(N3CCOCC3)cc12 [GSK2336394] | 0
NCC(NC(=O)c1cc(-c2cn[nH]c2)c(-c2ccnc3[nH]ccc23)s1)c1ccccc1.O=C(O)C(F)(F)F.O=C(O)C(F)(F)F (centres unmarked) [GSK1325775] | 29
O=C(NCCNc1ccnc(Nc2ccc(F)cc2)n1)Nc1ccccc1F [GSK1379880] | 11
COc1ccc(S(=O)(=O)NC2CCN(c3cc(C)nc(Nc4cccc(C#N)c4)n3)CC2)cc1.O=C(O)C(F)(F)F [GSK1653539] | 4
O=C1NC(=O)C(N2CCc3ccccc32)=C1c1cccc(Cl)c1 [SB-408010] | 27
O=c1cc(N2CCOCC2)nc2n(Cc3cccc(Cl)c3Cl)c(C3CC3)nn12 [GSK2358994] | 0
O=c1cc(N2CCOCC2)nc2n(Cc3cccc(F)c3)ccn12 [GSK2297430] | 0
CSc1ccc(-c2cc3ncnc(SCC(=O)O)c3s2)cc1 | 0
O=C(c1ccc(-c2cc(-c3c[nH]nc3-c3ccccn3)ccn2)cc1)N1CCOCC1 [GW812171] | 54
COc1ccc(Nc2nccc(N3CCC(NC(=O)Nc4cc(C)ccc4C)C3)n2)cc1 (centres unmarked) [GSK1379741] | 0
Fc1ccc(-c2nn3c(OCC(F)(F)F)cccc3c2-c2ccncc2)cc1 [GW514784] | 0
N#Cc1ccc(-c2cc(-c3c[nH]nc3-c3ccccn3)ccn2)cc1 [GW693028] | 0
COc1cc2ncn(-c3cc(OCc4sccc4Cl)c(C(N)=O)s3)c2cc1OC [GSK448459] | 0
NS(=O)(=O)CCc1cccc(Nc2nccc(-c3c(-c4cccc(NC(=O)c5c(F)cccc5F)c4)nn4ccccc34)n2)c1 [GSK336735] | 21
O=C(Nc1n[nH]c2cc(-c3cccc(F)c3)ccc12)C1CC1 [SB-735464] | 12
